The values below come from PubChem BioAssay (NCATS).

Records with an inconclusive call do not appear. The source made the active and inactive calls. Calls come from the whole dose curve; as a rule, active = well fitted curve in the direction sought with a large enough effect; inconclusive = small, poorly fitted or top-dose-only effect, or another doubt; inactive = no such curve, though single readings can be large; an effect the other way counts as inactive or inconclusive.
Note: nearly all actives have a fitted effect of over 35% in size.
Potency is the fitted concentration of half-maximal effect.

The nature of one assay: Quantitative highthroughput screen to assess conditional lethalithy of NOMO1 cells grown in Human Plasma-Like Medium with dialyzed fetal bovine serum (HPLM+ds) (AID 1963878). As to conditions: NOMO1 AML cells in HPLM+ds, CellTiter-Glo viability, 48 h; series mostly up to 45.8 µM. In outline: (§1)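 Each medium arm—HPLM with 10% dialyzed FBS, or RPMI1640 with 5 mM glucose and 10% untreated or dialyzed FBS—was screened against an 11-point, 3-fold compound titration for 48 h at 37 °C, with CellTiter-Glo luminescence as endpoint.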
For orientation: In ATP-based viability assays light output follows the ATP content of the culture.
With `O=C(Cc1cccc(OC(F)(F)F)c1)Nc1ccc(CCCCc2nnc(NC(=O)Cc3ccccn3)s2)nn1`, the Potency entry is “inactive”.
Same read-out and setting: under `CC(=O)NCC(=O)N1[C@H]2CC[C@H]1c1cc(Nc3ncc(C(F)(F)F)c(NC4CCC4)n3)ccc12` stands 0.296 µM (active); under `CC1=C(C(=O)Nc2cc3cn[nH]c3cc2F)C(c2ccc(C(F)(F)F)cc2)CC(=O)N1` (stereo unspecified), 11.8 µM (active); under `O=C(O)C[C@H](O)C[C@H](O)C=Cc1c(C2CC2)nc2ccccc2c1-c1ccc(F)cc1`, 20.9 µM (active).
On the same count and under the same terms, as for `CC(=O)Nc1sc2c(c1-c1nc3ccccc3s1)CNC2`, the entry is “inactive”; as for `CCC[C@H](NC(=O)C(C#N)=Cc1cccc(Br)n1)c1ccccc1`, 20.9 µM (active); as for `COc1cc(O)c2c(c1)C(=O)c1cc(C)cc(O)c1C2=O`, 9.11 µM (active).
Same read-out and setting: under `CCOC(=O)c1c(CSc2ccccc2)n(C)c2cc(Br)c(O)c(CN(C)C)c12` stands “inactive”.
Regarding `CC(N[C@H]1CCCC[C@H]1NC(=O)c1ccc(Cl)cc1)c1cccc2ccccc12` (stereo partly specified), the Potency was 5.26 µM (active).
The same measure, in the same setting: under `CC(C)N(C[C@H]1O[C@@H](n2cnc3c(N)ncnc32)[C@H](O)[C@@H]1O)C1CC(CCc2nc3ccc(C(C)(C)C)cc3[nH]2)C1` (stereo partly specified) stands 5.88 µM (active); under `C[C@H](NCc1ccc(OCc2cccc(F)c2)cc1)C(N)=O`, 20.9 µM (active); under `COCCCCC(=NOCCN)c1ccc(C(F)(F)F)cc1`, 18.7 µM (active).
Still for that read-out and setting: as for `CC[C@H]1OC(=O)[C@H](C)[C@@H](O[C@H]2C[C@@](C)(OC)[C@@H](O)[C@H](C)O2)[C@H](C)[C@@H](O[C@@H]2O[C@@H](C)C[C@H](N(C)C)[C@@H]2O)[C@](C)(O)C[C@@H](C)C(=O)[C@H](C)[C@@H](O)[C@]1(C)O`, the figure is 9.35 µM (active).
For the compound `Oc1ccc(C=Cc2cc(O)cc(O)c2)cc1`, the Potency was 14.8 µM (active).
Still for that read-out and setting: under `COc1cc2c(Nc3ccc(Cl)c(Cl)c3F)ncnc2cc1OCC1C[C@@H]2CN(C)C[C@H]2C1` stands 4.18 µM (active); under `Cc1cc(OCCCS(C)(=O)=O)cc(C)c1-c1cccc(COc2ccc3c(c2)OC[C@H]3CC(=O)O)c1`, “inactive”.
Still for that read-out and setting: as for `C=CC[C@@H]1C=C(C)C[C@H](C)C[C@H](OC)[C@H]2O[C@@](O)(C(=O)C(=O)N3CCCC[C@H]3C(=O)O[C@H](C(C)=C[C@@H]3CC[C@H](O)[C@H](OC)C3)[C@@H](C)[C@@H](O)CC1=O)[C@@H](C)C[C@@H]2OC`, the figure is 4.18 µM (active); as for `CC(C)NC[C@@H](C(=O)N1CCN(c2ncnc3c2[C@H](C)C[C@H]3O)CC1)c1ccc(Cl)cc1`, 14.8 µM (active).
The same measure, in the same setting: as for `CC(C)[N+]1(C)[C@@H]2CC[C@H]1CC(OC(=O)C(CO)c1ccccc1)C2` (stereo partly specified), the figure is 13.2 µM (active).
`N#Cc1ccc(COC[C@H]2O[C@@H](n3c(NCc4ccc(Cl)c(Cl)c4)nc4c(N)ncnc43)[C@@H](O)[C@@H]2O)cc1`: the Potency was 7.43 µM (active).
The same measure, in the same setting: under `Cc1cnn(C)c1C(=O)Nc1cc(Nc2ccc3c(C=Cc4ccccn4)n[nH]c3c2)ccc1F` stands 16.6 µM (active); under `Clc1ccc2ncc(-c3cccc(NC4CNC4)n3)n2c1`, 20.9 µM (active).

A short description of the next assay: Quantitative highthroughput screen to assess conditional lethalithy of P12 Ichikawa cells grown in Human Plasma-Like Medium with dialyzed fetal bovine serum (HPLM+ds) (AID 1963879). As to conditions: ATP luminescence, 48 h; Potency: viability; series mostly up to 45.8 µM. In outline:
as §1
Consider `O=C(Cc1cccc(OC(F)(F)F)c1)Nc1ccc(CCCCc2nnc(NC(=O)Cc3ccccn3)s2)nn1`, for which the Potency entry was “inactive”.
The same measure, in the same setting: under `NCc1c[nH]c(=S)n1[C@H]1CCc2c(F)cc(F)cc2C1` stands “inactive”; under `CC(=O)NCC(=O)N1[C@H]2CC[C@H]1c1cc(Nc3ncc(C(F)(F)F)c(NC4CCC4)n3)ccc12`, 0.132 µM (active).
Same read-out and setting: as for `COc1ccc(-c2coc3cc(O)ccc3c2=O)cc1`, the entry is “inactive”.
Consider `CC(=O)Nc1sc2c(c1-c1nc3ccccc3s1)CNC2`, for which the Potency result is “inactive”.
The same measure, in the same setting: under `CCOC(=O)c1c(CSc2ccccc2)n(C)c2cc(Br)c(O)c(CN(C)C)c12` stands “inactive”.
With `O=c1c(-c2ccc(O)cc2)coc2cc(O)cc(O)c12`, the Potency result was “inactive”.
On the same count and under the same terms, as for `CCC1=C[C@@H]2CN(C1)Cc1c([nH]c3ccccc13)[C@@](C(=O)OC)(c1cc3c(cc1OC)N(C)[C@@H]1[C@@](O)(C(=O)OC)[C@H](OC(C)=O)[C@]4(CC)C=CCN5CC[C@]31[C@@H]54)C2`, the figure is 0.0372 µM (active); as for `CC(C)N(C[C@H]1O[C@@H](n2cnc3c(N)ncnc32)[C@H](O)[C@@H]1O)C1CC(CCc2nc3ccc(C(C)(C)C)cc3[nH]2)C1` (stereo partly specified), 1.05 µM (active); as for `CN[C@H]1[C@@H](O)[C@@H]2O[C@@H]3O[C@H](C)CC(=O)[C@]3(O)O[C@@H]2[C@@H](NC)[C@H]1O`, “inactive”.
For `C[C@H](NCc1ccc(OCc2cccc(F)c2)cc1)C(N)=O`, the Potency was 23.5 µM (active).
Consider `COCCCCC(=NOCCN)c1ccc(C(F)(F)F)cc1`, for which the Potency entry was “inactive”.
On the same count and under the same terms, as for `CC[C@H]1OC(=O)[C@H](C)[C@@H](O[C@H]2C[C@@](C)(OC)[C@@H](O)[C@H](C)O2)[C@H](C)[C@@H](O[C@@H]2O[C@@H](C)C[C@H](N(C)C)[C@@H]2O)[C@](C)(O)C[C@@H](C)C(=O)[C@H](C)[C@@H](O)[C@]1(C)O`, the figure is 16.6 µM (active); as for `NNCCc1ccccc1`, “inactive”.
On the same count and under the same terms, under `O=c1[nH]c(=O)n([C@H]2C[C@@H](O)[C@@H](CO)O2)cc1F` stands 0.0833 µM (active); under `OC[C@H]1O[C@@H](Oc2cc(O)cc(C=Cc3ccc(O)cc3)c2)[C@H](O)[C@@H](O)[C@H]1O`, “inactive”; under `COc1cc2c(Nc3ccc(Cl)c(Cl)c3F)ncnc2cc1OCC1C[C@@H]2CN(C)C[C@H]2C1`, 11.8 µM (active).
For `CNC(=O)c1ccc(N2C(=S)N(c3cnc(C#N)c(C(F)(F)F)c3)C(=O)C23CCC3)cc1F`, the Potency result is “inactive”.
On the same count and under the same terms, under `O=C(Nc1ccccc1)Nc1ccc(-c2ccc(C(=O)[C@H]3CCC[C@H]3C(=O)O)cc2)cc1` stands “inactive”.
With `O=c1cc(-c2ccc(O)cc2)oc2cc(O)cc(O)c12`, the Potency entry is “inactive”.
Same read-out and setting: as for `N#Cc1ccc(COC[C@H]2O[C@@H](n3c(NCc4ccc(Cl)c(Cl)c4)nc4c(N)ncnc43)[C@@H](O)[C@@H]2O)cc1`, the entry is “inactive”.
Still for that read-out and setting: under `Nc1ccn([C@@H]2O[C@H](CO)[C@H](O)C2(F)F)c(=O)n1` stands 0.0833 µM (active); under `Cc1cnn(C)c1C(=O)Nc1cc(Nc2ccc3c(C=Cc4ccccn4)n[nH]c3c2)ccc1F`, 20.9 µM (active).
On to `CC1(C)C(=O)N(CCN2CCC(C(=O)c3ccc(F)cc3)CC2)c2ccccc21`, for which the Potency entry was “inactive”.
